Test results reported in PubChem BioAssay (Tox21).
Results filed as inconclusive are left out. Calls of active or inactive are those of the source. Unless noted, calls follow the shape of the full dose curve.

test: qHTS assay to identify small molecule agonists of H2AX (AID 1224845; active = well fitted activation curve with a large enough effect in the signal ratio in the repeat runs, not every such curve was filed as active; the % refers to the signal ratio); settings: CHO-K1 phospho-H2AX Ser139 HTRF, 3 h; series mostly up to 154 µM; activation (H2AX phosphorylation): at the top concentration
Summary of the method: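 Wild-type CHO-K1 cells plated overnight, then exposed 3 hr at 37C to compounds at 15 concentrations (0.76% DMSO). Lysed, then HTRF anti-pH2AX(S139)-cryptate/anti-H2AX-d2 detection after 24 hr at room temperature; emissions 665 and 620 nm.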
% is scaled to controls: 0 for no effect and ±100 for the full control effect.

| SMILES | activation (H2AX phosphorylation) | outcome |
| --- | --- | --- |
| CCCC[N+](=O)[O-] | 1.89% (inactive) | – |
| BrCC1CO1 (stereo not given) | 1.23% (inactive) | – |
| CCC1(c2ccccc2)CCC(=O)NC1=O (stereo not given) | -4.3% [at 70.9 µM] (inactive) | – |
| ClC(Cl)(Cl)Cl | 3.22% (inactive) | – |
| CCc1ccc(C2CCNCC2)cc1 | -2.34% [at 70.9 µM] (inactive) | – |
| CC(C)C(C)(N)C#N (stereo not given) | 0.886% (inactive) | – |
| CC(C)(C)C(=O)C(Cl)Cl | -1.46% (inactive) | – |
| CN(C)C(=O)Oc1cc(OC(=O)N(C)C)cc(C(O)CNC(C)(C)C)c1 (stereo not given) | 0.745% [at 70.9 µM] (inactive) | – |
| CCOC(=O)NC(C)(C)Cc1ccc(Cl)cc1 | 3.34% [at 70.9 µM] (inactive) | – |
| O=P(O)(O)CN(CP(=O)(O)O)CP(=O)(O)O | – | inactive |
| CN(C)CCc1c[nH]c2cccc(OP(=O)(O)O)c12 | 0.0581% (inactive) | – |
| Cn1c(N)nc2c3cccnc3ccc21 | -0.125% (inactive) | – |
| CCNc1nc(NCC)nc(SC)n1 | -1.4% (inactive) | – |
| N[C@@H](Cc1ccc(Oc2cc(I)c(O)c(I)c2)c(I)c1)C(=O)O | 2.82% [at 70.9 µM] (inactive) | – |
| Clc1ccc(C(Cl)(Cl)Cl)cn1 | 0.589% (inactive) | – |
| CCNc1nc(Cl)nc(NC(C)(C)C)n1 | 1.41% (inactive) | – |

| SMILES | activation (H2AX phosphorylation) | outcome |
| --- | --- | --- |
| COc1ccc2c(C(=O)c3ccc(Cl)cc3)c(C)n(CC(=O)O)c2c1 | 1.32% [at 70.9 µM] (inactive) | – |
| CCCOC(=O)c1cncn1C(C)c1ccccc1 (stereo not given) | 1.44% [at 70.9 µM] (inactive) | – |
| CCOC(=O)C(Cl)Cc1cc(-n2nc(C)n(C(F)F)c2=O)c(F)cc1Cl (stereo not given) | -1.59% (inactive) | – |
| COc1ccc(CN2CCNCC2)c(OC)c1OC | 0.0821% [at 70.9 µM] (inactive) | – |
| CC(=O)OCC1=C(C(=O)O)N2C(=O)[C@@H](N)[C@H]2SC1 | 0.102% [at 31.6 µM] (inactive) | – |
| C=CCc1cc(OC)c2c(c1)OCO2 | 1.96% (inactive) | – |
| CC#Cc1cc(C)nc(Nc2ccccc2)n1 | -0.388% (inactive) | – |
| N#CC(Br)(Br)C(N)=O | 0.924% (inactive) | – |
| C=C1CC[C@@]2(O)[C@H]3Cc4ccc(O)c5c4[C@@]2(CCN3CC2CC2)[C@H]1O5 | -2.25% [at 70.9 µM] (inactive) | – |
| CC[C@H](O)C(C[C@H](C)N(C)C)(c1ccccc1)c1ccccc1 | -2.77% (inactive) | – |
| NCC1(CC(=O)O)CCCCC1 | -1.42% [at 70.9 µM] (inactive) | – |
| [O-][Br+2]([O-])O | 1.41% [at 70.9 µM] (inactive) | – |
| NNC(N)=O | -0.934% (inactive) | – |
| CNC(=O)O/N=C(/CSC)C(C)(C)C | -0.877% (inactive) | – |
| CC(Cc1ccccc1)NCCCCl (stereo not given) | 0.354% [at 70.9 µM] (inactive) | – |
| CCCCCCCCSC(=O)Oc1cc(Cl)nnc1-c1ccccc1 | 1.31% (inactive) | – |

test: qHTS assay to identify small molecule agonists of the hypoxia (HIF-1) signaling pathway (AID 1224846; active = well fitted activation curve with a large enough effect in the signal ratio in the repeat runs, not every such curve was filed as active; the % refers to the signal ratio); settings: HRE-bla ME-180 cells, beta-lactamase ratio, 17 h; series mostly up to 76.8 µM; activation: at the top concentration
Summary of the method: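 In ME-180 cells bearing an HRE-bla construct, 17 h treatment with DMSO-dissolved compounds at 37C was followed by CCF4-AM loading to quantify reporter induction.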

| SMILES | activation | outcome |
| --- | --- | --- |
| CCCC[N+](=O)[O-] | -0.268% (inactive) | – |
| BrCC1CO1 (stereo not given) | -0.956% (inactive) | – |
| CCC1(c2ccccc2)CCC(=O)NC1=O (stereo not given) | 0.117% [at 35.5 µM] (inactive) | – |
| ClC(Cl)(Cl)Cl | -0.109% (inactive) | – |
| CCc1ccc(C2CCNCC2)cc1 | 1.15% [at 35.5 µM] (inactive) | – |
| CC(C)C(C)(N)C#N (stereo not given) | -0.539% (inactive) | – |
| CC(C)(C)C(=O)C(Cl)Cl | -1.35% (inactive) | – |
| CCOC(=O)NC(C)(C)Cc1ccc(Cl)cc1 | -0.376% [at 35.5 µM] (inactive) | – |
| C=C(Cl)CSC(=S)N(CC)CC | 0.242% (inactive) | – |
| O=P(O)(O)CN(CP(=O)(O)O)CP(=O)(O)O | – | inactive |
| Cn1c(N)nc2c3cccnc3ccc21 | 0.118% (inactive) | – |
| CCNc1nc(NCC)nc(SC)n1 | 0.588% (inactive) | – |
| Clc1ccc(C(Cl)(Cl)Cl)cn1 | -2.24% (inactive) | – |
| COc1ccc2c(C(=O)c3ccc(Cl)cc3)c(C)n(CC(=O)O)c2c1 | -0.708% [at 35.5 µM] (inactive) | – |
| CCCOC(=O)c1cncn1C(C)c1ccccc1 (stereo not given) | -0.31% [at 35.5 µM] (inactive) | – |
| CCOC(=O)C(Cl)Cc1cc(-n2nc(C)n(C(F)F)c2=O)c(F)cc1Cl (stereo not given) | 0.942% (inactive) | – |
| CCOP(=S)(OCC)SCCl | 1.06% (inactive) | – |
| C=CCc1cc(OC)c2c(c1)OCO2 | -0.379% (inactive) | – |
| CC#Cc1cc(C)nc(Nc2ccccc2)n1 | 6.08% (inactive) | – |
| N#CC(Br)(Br)C(N)=O | 0.602% (inactive) | – |
| CC[C@H](O)C(C[C@H](C)N(C)C)(c1ccccc1)c1ccccc1 | 2.25% (inactive) | – |
| [O-][Br+2]([O-])O | -0.0413% [at 35.5 µM] (inactive) | – |
| CNC(=O)O/N=C(/CSC)C(C)(C)C | -0.729% (inactive) | – |
| CC(Cc1ccccc1)NCCCCl (stereo not given) | 0.68% [at 35.5 µM] (inactive) | – |
| CCCCCCCCSC(=O)Oc1cc(Cl)nnc1-c1ccccc1 | -2.1% (inactive) | – |

test: qHTS assay to identify small molecule agonists of H2AX - cell viability counter screen (AID 1224847); settings: CHO-K1 viability, CellTiter-Glo luminescence, 3 h; series mostly up to 154 µM; activity change, negative = cytotoxicity: at the top concentration; also: top concentration of the series differs between compounds; nearly all actives have a fitted effect of over 30% in size
Summary of the method: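 After overnight plating of 1000 CHO-K1 cells per well, a 15-concentration compound series was applied for 3 hr at 37C. Luminescence from CellTiter-Glo, read following 30 min at room temperature, reflected cell viability.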

| SMILES | activity change, negative = cytotoxicity | Potency |
| --- | --- | --- |
| CCCC[N+](=O)[O-] | -0.923% (inactive) | – |
| BrCC1CO1 (stereo not given) | 0.531% (inactive) | – |
| CCC1(c2ccccc2)CCC(=O)NC1=O (stereo not given) | -2.26% [at 70.9 µM] (inactive) | – |
| ClC(Cl)(Cl)Cl | -4.56% (inactive) | – |
| CCc1ccc(C2CCNCC2)cc1 | 0.798% [at 70.9 µM] (inactive) | – |
| CC(C)C(C)(N)C#N (stereo not given) | 0.945% (inactive) | – |
| CC(C)(C)C(=O)C(Cl)Cl | -0.441% (inactive) | – |
| CN(C)C(=O)Oc1cc(OC(=O)N(C)C)cc(C(O)CNC(C)(C)C)c1 (stereo not given) | -1.19% [at 70.9 µM] (inactive) | – |
| CCOC(=O)NC(C)(C)Cc1ccc(Cl)cc1 | -4.49% [at 70.9 µM] (inactive) | – |
| C=C(Cl)CSC(=S)N(CC)CC | -8.41% (inactive) | – |
| O=P(O)(O)CN(CP(=O)(O)O)CP(=O)(O)O | – | inactive |
| CN(C)CCc1c[nH]c2cccc(OP(=O)(O)O)c12 | 0.864% (inactive) | – |
| Cn1c(N)nc2c3cccnc3ccc21 | 3.24% (inactive) | – |
| CCNc1nc(NCC)nc(SC)n1 | 0.301% (inactive) | – |
| N[C@@H](Cc1ccc(Oc2cc(I)c(O)c(I)c2)c(I)c1)C(=O)O | 0.621% [at 70.9 µM] (inactive) | – |
| Clc1ccc(C(Cl)(Cl)Cl)cn1 | -4.82% (inactive) | – |
| CCNc1nc(Cl)nc(NC(C)(C)C)n1 | -0.0403% (inactive) | – |

| SMILES | activity change, negative = cytotoxicity | Potency |
| --- | --- | --- |
| COc1ccc2c(C(=O)c3ccc(Cl)cc3)c(C)n(CC(=O)O)c2c1 | 1.41% [at 70.9 µM] (inactive) | – |
| CCCOC(=O)c1cncn1C(C)c1ccccc1 (stereo not given) | 6.13% [at 70.9 µM] (inactive) | – |
| CCOC(=O)C(Cl)Cc1cc(-n2nc(C)n(C(F)F)c2=O)c(F)cc1Cl (stereo not given) | -6.16% (inactive) | – |
| COc1ccc(CN2CCNCC2)c(OC)c1OC | 1.47% [at 70.9 µM] (inactive) | – |
| CCOP(=S)(OCC)SCCl | 2.3% (inactive) | – |
| CC(=O)OCC1=C(C(=O)O)N2C(=O)[C@@H](N)[C@H]2SC1 | 3.73% [at 31.6 µM] (inactive) | – |
| C=CCc1cc(OC)c2c(c1)OCO2 | -5.95% (inactive) | – |
| CC#Cc1cc(C)nc(Nc2ccccc2)n1 | -4.88% (inactive) | – |
| N#CC(Br)(Br)C(N)=O | 0.0747% (inactive) | – |
| C=C1CC[C@@]2(O)[C@H]3Cc4ccc(O)c5c4[C@@]2(CCN3CC2CC2)[C@H]1O5 | 0.201% [at 70.9 µM] (inactive) | – |
| NCC1(CC(=O)O)CCCCC1 | 1.53% [at 70.9 µM] (inactive) | – |
| [O-][Br+2]([O-])O | 0.189% [at 70.9 µM] (inactive) | – |
| NNC(N)=O | 0.451% (inactive) | – |
| CNC(=O)O/N=C(/CSC)C(C)(C)C | 2.28% (inactive) | – |
| CC(Cc1ccccc1)NCCCCl (stereo not given) | -3.62% [at 70.9 µM] (inactive) | – |
| CC(C)(C)c1cc(O)ccc1O | 13.6% (inactive) | – |
